# The full data set covers some 8,800 targets. This sample favours those with a hit. About 0.5% of all pairs of compound and target were hits. Values without a mark were called inactive.
# Compound: CS(=O)(=O)CCNCc1ccc(-c2ccc3ncnc(Nc4ccc(OCc5cccc(F)c5)c(Cl)c4)c3c2)o1 [lapatinib]
# Test: log2 fold change, soluble protein after heating vs DMSO (PISA); higher = thermal stabilisation; K562 lysate, 10 uM; active = over 0.2 and 3.5 SD of the protein, either way, in both replicates (recomputed)
# Outline: (§1)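 K562 pellets were dounce-homogenised in PBS pH 7.4 with 1 mM MgCl2, and the crude extract at 1 mg/mL protein was treated with 10 μM compound for 30 min. Aliquots were heated for 3 min across 48°C-58°C, pooled, and brought to 0.5% NP-40 at 4°C; soluble protein was the supernatant after 21,000xg for 90 min. Soluble protein was quantified by TMTpro 16plex LC-MS/MS with channel sums equalised, and reported as log2 fold change in thermal stability against DMSO controls, with values from duplicates.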
# Chain of UniProt Q01813 (Q01813 whole entry, looked up): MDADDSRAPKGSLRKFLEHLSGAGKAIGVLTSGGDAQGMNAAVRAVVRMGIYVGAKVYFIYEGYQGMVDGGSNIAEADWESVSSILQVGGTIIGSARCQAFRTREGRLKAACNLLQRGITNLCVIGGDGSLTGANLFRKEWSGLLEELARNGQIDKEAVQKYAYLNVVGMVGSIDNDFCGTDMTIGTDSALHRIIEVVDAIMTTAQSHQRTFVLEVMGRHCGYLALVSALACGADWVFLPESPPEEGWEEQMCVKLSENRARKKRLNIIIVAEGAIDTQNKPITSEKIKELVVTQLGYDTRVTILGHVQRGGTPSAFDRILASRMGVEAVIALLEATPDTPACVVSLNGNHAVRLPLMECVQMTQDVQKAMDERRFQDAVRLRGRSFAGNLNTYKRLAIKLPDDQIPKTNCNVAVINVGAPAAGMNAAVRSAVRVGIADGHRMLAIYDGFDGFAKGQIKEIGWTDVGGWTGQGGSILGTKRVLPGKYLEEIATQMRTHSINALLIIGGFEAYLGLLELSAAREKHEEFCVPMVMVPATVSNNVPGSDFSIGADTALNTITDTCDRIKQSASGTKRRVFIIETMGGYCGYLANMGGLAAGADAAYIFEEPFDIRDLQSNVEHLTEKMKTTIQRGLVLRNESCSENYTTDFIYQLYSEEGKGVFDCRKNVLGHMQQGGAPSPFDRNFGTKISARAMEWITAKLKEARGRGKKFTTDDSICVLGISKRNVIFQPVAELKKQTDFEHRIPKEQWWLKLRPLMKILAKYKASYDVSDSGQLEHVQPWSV
# Chain of UniProt O00408 (O00408 whole entry, looked up): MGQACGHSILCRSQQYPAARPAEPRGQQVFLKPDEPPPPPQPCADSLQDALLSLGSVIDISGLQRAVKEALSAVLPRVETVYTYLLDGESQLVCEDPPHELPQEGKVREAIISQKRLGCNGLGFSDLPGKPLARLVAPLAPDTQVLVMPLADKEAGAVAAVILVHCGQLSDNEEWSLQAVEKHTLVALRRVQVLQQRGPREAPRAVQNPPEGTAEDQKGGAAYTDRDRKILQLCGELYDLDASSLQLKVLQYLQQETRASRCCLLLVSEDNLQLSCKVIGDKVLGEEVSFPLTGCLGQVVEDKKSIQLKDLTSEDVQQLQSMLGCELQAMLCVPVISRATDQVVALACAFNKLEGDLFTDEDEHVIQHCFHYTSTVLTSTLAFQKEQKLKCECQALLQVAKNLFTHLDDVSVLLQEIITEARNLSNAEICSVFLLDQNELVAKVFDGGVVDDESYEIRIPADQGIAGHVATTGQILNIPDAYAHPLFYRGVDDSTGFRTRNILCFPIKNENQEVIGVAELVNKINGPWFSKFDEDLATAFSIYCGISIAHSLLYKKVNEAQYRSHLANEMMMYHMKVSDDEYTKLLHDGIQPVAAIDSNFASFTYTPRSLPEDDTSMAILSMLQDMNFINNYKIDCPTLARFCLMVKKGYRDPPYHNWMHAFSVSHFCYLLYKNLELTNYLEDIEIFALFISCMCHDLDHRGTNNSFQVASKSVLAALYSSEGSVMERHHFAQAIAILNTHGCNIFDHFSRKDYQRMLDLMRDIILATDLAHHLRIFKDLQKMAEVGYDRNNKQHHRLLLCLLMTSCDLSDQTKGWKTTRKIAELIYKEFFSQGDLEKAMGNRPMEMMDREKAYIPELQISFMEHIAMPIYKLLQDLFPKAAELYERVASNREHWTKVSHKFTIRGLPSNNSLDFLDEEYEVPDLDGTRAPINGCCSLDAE
# Chain of UniProt P28065 (P28065 whole entry, looked up): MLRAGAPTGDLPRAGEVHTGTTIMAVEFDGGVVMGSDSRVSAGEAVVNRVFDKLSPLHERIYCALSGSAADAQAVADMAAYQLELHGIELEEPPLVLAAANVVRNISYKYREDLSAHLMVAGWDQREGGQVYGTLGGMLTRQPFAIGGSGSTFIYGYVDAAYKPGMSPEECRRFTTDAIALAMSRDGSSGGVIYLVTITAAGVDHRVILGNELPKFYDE
# Chain of UniProt Q96CD2 (Q96CD2 whole entry, looked up): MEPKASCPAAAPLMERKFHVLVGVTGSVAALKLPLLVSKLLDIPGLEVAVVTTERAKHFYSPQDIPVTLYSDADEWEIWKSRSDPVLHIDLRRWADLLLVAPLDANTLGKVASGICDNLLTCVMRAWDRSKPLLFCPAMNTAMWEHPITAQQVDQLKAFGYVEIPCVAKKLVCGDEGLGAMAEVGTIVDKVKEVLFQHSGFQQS
# Chain of UniProt P57721 (P57721 whole entry, looked up): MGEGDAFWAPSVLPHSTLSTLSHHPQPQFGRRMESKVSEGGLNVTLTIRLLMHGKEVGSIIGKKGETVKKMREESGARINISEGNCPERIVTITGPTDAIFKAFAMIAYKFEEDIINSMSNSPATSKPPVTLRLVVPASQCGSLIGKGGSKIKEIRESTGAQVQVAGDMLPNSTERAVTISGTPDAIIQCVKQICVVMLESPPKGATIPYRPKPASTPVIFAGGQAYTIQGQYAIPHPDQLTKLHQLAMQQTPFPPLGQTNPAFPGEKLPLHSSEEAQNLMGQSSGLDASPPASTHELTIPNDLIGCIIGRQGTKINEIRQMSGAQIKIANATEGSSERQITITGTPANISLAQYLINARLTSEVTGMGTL
# Chain of UniProt P05771 (P05771 whole entry, looked up): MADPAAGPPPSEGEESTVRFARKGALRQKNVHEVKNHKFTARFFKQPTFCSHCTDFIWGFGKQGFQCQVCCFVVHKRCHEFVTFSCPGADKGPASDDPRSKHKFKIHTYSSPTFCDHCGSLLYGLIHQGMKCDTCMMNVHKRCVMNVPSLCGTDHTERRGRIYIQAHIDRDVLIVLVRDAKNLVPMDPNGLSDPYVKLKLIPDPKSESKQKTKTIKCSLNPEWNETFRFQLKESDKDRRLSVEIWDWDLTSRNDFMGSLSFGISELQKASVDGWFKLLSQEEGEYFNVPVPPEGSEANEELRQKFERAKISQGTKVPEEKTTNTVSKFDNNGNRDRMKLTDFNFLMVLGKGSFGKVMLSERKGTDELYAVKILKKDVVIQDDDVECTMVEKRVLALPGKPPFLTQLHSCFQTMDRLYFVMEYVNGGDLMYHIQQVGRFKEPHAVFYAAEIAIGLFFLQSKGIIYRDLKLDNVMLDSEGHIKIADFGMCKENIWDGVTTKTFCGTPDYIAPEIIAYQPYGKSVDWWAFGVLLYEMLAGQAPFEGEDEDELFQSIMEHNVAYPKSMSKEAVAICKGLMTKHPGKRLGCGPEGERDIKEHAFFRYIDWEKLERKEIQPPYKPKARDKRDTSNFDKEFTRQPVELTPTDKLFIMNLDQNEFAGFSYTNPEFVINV
# Chain of UniProt Q8IZ21 (Q8IZ21 whole entry, looked up): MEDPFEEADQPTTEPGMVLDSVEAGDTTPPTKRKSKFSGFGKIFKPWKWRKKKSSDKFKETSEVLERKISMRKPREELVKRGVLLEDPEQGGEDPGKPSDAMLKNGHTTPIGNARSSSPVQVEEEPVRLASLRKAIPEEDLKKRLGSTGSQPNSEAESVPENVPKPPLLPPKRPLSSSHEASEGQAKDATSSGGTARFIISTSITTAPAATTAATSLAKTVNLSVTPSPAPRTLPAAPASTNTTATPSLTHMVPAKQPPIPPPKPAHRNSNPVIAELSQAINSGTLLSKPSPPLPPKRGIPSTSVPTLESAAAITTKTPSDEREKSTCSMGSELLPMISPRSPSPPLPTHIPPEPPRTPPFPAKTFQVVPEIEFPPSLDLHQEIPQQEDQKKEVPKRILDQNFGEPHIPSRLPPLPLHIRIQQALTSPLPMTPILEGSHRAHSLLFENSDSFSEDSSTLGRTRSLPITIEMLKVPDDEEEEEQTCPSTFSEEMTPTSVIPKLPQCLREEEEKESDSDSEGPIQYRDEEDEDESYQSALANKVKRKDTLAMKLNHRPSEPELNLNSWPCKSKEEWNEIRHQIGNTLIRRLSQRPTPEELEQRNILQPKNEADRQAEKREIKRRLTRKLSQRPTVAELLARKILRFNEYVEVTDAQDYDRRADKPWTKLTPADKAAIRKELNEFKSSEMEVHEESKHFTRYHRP
# Chain of UniProt Q8N4L2 (Q8N4L2 whole entry, looked up): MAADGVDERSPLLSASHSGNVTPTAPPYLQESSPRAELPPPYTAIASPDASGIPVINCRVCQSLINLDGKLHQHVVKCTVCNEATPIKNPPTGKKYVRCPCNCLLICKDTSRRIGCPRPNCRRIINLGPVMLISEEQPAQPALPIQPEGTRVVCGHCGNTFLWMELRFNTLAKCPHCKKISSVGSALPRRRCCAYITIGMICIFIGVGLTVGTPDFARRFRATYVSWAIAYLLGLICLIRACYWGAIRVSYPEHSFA
# Chain of UniProt Q13356 (Q13356 whole entry, looked up): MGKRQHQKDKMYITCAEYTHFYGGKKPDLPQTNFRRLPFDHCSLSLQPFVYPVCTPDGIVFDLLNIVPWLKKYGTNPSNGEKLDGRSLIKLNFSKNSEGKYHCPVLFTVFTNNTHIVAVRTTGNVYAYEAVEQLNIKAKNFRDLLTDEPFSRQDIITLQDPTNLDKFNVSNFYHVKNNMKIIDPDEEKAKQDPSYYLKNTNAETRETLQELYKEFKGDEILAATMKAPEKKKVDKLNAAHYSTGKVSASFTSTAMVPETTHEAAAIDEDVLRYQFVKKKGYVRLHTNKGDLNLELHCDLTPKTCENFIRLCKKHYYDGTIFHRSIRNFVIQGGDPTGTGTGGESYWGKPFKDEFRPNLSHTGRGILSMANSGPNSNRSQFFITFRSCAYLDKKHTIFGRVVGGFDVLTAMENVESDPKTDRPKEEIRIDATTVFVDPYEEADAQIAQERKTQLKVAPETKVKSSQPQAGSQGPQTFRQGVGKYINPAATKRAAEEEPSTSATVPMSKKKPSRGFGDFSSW
# Chain of UniProt Q96S99 (Q96S99 whole entry, looked up): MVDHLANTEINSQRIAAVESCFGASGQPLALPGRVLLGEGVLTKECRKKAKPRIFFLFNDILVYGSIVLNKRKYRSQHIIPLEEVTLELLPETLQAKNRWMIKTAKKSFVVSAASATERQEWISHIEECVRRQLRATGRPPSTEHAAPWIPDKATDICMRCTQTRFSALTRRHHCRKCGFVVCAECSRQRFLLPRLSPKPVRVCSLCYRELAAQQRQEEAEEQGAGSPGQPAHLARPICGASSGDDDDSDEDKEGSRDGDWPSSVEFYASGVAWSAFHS
row,Target,log2 fold change
1,PFKP (UniProt Q01813),-0.011
2,PHKG2 (UniProt P15735),-0.07
3,PPCDC (UniProt Q96CD2),-0.023
4,PDE2A (UniProt O00408),0.005
5,PRKCB isoform 2 (UniProt P05771),-0.001
6,PIP4P2 (UniProt Q8N4L2),0.021
7,PHKA1 (UniProt P46020),-0.117
8,PIK3R2 (UniProt O00459),-0.009
9,PSMB9 (UniProt P28065),-0.093
10,PHACTR4 isoform 2 (UniProt Q8IZ21),-0.015
11,PI4K2A (UniProt Q9BTU6),-0.02
12,PDE4DIP isoform 4 (UniProt Q5VU43),-0.003
13,PDXDC1 (UniProt Q6P996),-0.025
14,PPIL2 (UniProt Q13356),-0.034
15,PRRC2A (UniProt P48634),-0.02
16,PCBP3 (UniProt P57721),-0.031

# Compound: CS(=O)(=O)N1CCN(Cc2cc3nc(-c4cccc5[nH]ncc45)nc(N4CCOCC4)c3s2)CC1 [pictilisib]
# Test: as above
# Outline: as §1
row,Target,log2 fold change
1,PUS1 (UniProt Q9Y606),-0.058
2,PTPN23 (UniProt Q9H3S7),-0.028
3,PDCD6IP (UniProt Q8WUM4),-0.032
4,PMS2 (UniProt P54278),0.021
5,PSTPIP2 (UniProt Q9H939),0.019
6,PUM1 isoform 3 (UniProt Q14671),-0.036
7,PICALM (UniProt Q13492),0.001
8,PTPN1 (UniProt P18031),-0.022
9,PPP2R5C isoform 5 (UniProt Q13362),0.01
10,POLD3 (UniProt Q15054),-0.046
11,PIP4K2A (UniProt P48426),0.032
12,PDS5A (UniProt Q29RF7),-0.053
13,PFN1 (UniProt P07737),-0.003
14,PLXNB2 (UniProt O15031),-0.068
15,PFAS (UniProt O15067),-0.011
16,PITRM1 isoform 2 (UniProt Q5JRX3),-0.025
17,PPP1R8 (UniProt Q12972),-0.008
18,PLEKHF1 (UniProt Q96S99),-0.016
19,PRKACB isoform 2 (UniProt P22694),-0.042
20,PIP4K2C (UniProt Q8TBX8),0.063

row,Target,log2 fold change
1,PDPK1 (UniProt O15530),-0.051
2,PIK3C3 (UniProt Q8NEB9),0.041
3,PHOSPHO2 (UniProt Q8TCD6),0.015
4,PFKP (UniProt Q01813),-0.014
5,PHKG2 (UniProt P15735),-0.069
6,PPCDC (UniProt Q96CD2),-0.176
7,PDE2A (UniProt O00408),0
8,PRKCB isoform 2 (UniProt P05771),0.003
9,PIP4P2 (UniProt Q8N4L2),-0.019
10,PHKA1 (UniProt P46020),-0.003
11,PIK3R2 (UniProt O00459),0.318 (active)
12,PSMB9 (UniProt P28065),0.028
13,PHACTR4 isoform 2 (UniProt Q8IZ21),-0.014
14,PI4K2A (UniProt Q9BTU6),-0.036
15,PDE4DIP isoform 4 (UniProt Q5VU43),-0.076
16,PDXDC1 (UniProt Q6P996),-0.019
17,PPIL2 (UniProt Q13356),-0.014
18,PRRC2A (UniProt P48634),-0.017
19,PCBP3 (UniProt P57721),-0.035

# Compound: C[C@@H](Oc1cc(-c2cnn(C3CCNCC3)c2)cnc1N)c1c(Cl)ccc(F)c1Cl [crizotinib]
# Test: as above
# Outline: as §1
row,Target,log2 fold change
1,PUS1 (UniProt Q9Y606),-0.062
2,PTPN23 (UniProt Q9H3S7),-0.014
3,PDCD6IP (UniProt Q8WUM4),-0.103
4,PMS2 (UniProt P54278),-0.038
5,PSTPIP2 (UniProt Q9H939),-0.047
6,PUM1 isoform 3 (UniProt Q14671),0.067
7,PICALM (UniProt Q13492),0.024
8,PTPN1 (UniProt P18031),-0.031
9,PPP2R5C isoform 5 (UniProt Q13362),0.004
10,POLD3 (UniProt Q15054),-0.056
11,PIP4K2A (UniProt P48426),0.019
12,PDS5A (UniProt Q29RF7),-0.123
13,PFN1 (UniProt P07737),0.016
14,PLXNB2 (UniProt O15031),-0.014
15,PFAS (UniProt O15067),-0.067
16,PITRM1 isoform 2 (UniProt Q5JRX3),0.053
17,PPP1R8 (UniProt Q12972),0.021
18,PLEKHF1 (UniProt Q96S99),-0.021
19,PRKACB isoform 2 (UniProt P22694),-0.018
20,PIP4K2C (UniProt Q8TBX8),-0.036

row,Target,log2 fold change
1,PDPK1 (UniProt O15530),0.03
2,PIK3C3 (UniProt Q8NEB9),-0.009
3,PHOSPHO2 (UniProt Q8TCD6),-0.001
4,PFKP (UniProt Q01813),0.014
5,PHKG2 (UniProt P15735),0.166
6,PPCDC (UniProt Q96CD2),0
7,PDE2A (UniProt O00408),0.074
8,PRKCB isoform 2 (UniProt P05771),0.036
9,PIP4P2 (UniProt Q8N4L2),0.021
10,PHKA1 (UniProt P46020),-0.001
11,PIK3R2 (UniProt O00459),-0.018
12,PSMB9 (UniProt P28065),-0.098
13,PHACTR4 isoform 2 (UniProt Q8IZ21),-0.005
14,PI4K2A (UniProt Q9BTU6),0.003
15,PDE4DIP isoform 4 (UniProt Q5VU43),-0.048
16,PDXDC1 (UniProt Q6P996),-0.056
17,PPIL2 (UniProt Q13356),-0.037
18,PRRC2A (UniProt P48634),0.06
19,PCBP3 (UniProt P57721),0.002

# Source: the supplement of paper PMC10849652
